NPSR antagonist – blocks cAMP signaling of the human neuropeptide S receptor | hit rate 1% among 220,000 | CHO-NPSR cells, cAMP TR-FRET, antagonist mode | AID 1461 | Q6W5P4 | Potency, µM (titrated, usually from 38.3 µM), actives largely listed as inhibitors; further: nearly all actives have a fitted effect of over 50% in size
Target sequence (Q6W5P4 whole entry, looked up): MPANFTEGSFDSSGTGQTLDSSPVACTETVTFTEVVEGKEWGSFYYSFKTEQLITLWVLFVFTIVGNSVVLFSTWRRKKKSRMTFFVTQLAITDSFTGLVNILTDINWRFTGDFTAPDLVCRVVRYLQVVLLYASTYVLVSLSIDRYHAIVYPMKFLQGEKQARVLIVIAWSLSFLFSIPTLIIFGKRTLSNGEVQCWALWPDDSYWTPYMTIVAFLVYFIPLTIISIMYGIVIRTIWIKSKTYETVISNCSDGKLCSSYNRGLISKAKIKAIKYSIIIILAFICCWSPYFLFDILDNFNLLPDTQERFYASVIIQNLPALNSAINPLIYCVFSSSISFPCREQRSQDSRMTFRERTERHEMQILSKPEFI
Tau fibril FP – inhibitors of human tau fibril formation | hit rate 0.39% among 280,000 | K18 P301L tau heparin fibrillization, Alexa594 FP, 6 h | Potency, µM (titrated, usually from 57.7 µM), actives largely listed as inhibitors; further: nearly all actives have a fitted effect of over 55% in size
Target sequence (P10636 561-689 P618L limits assumed): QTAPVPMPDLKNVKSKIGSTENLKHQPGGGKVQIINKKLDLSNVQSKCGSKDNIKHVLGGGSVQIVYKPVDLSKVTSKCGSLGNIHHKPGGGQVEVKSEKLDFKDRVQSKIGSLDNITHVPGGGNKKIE
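Quantitative HTS format: compounds meet 15 uM recombinant K18 P301L tau and Alexa 594-tau tracer in 100 mM sodium acetate pH 7; 20 uM heparin triggers fibrillization at 37 C over 6 hr; FP gives the signal.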
PNC inhibitor – blocks assembly of the perinucleolar compartment | PC3M PTB-GFP, PNC prevalence imaging, 16 h; active compounds read low | activity change (PNC), negative = inhibition, % at 10 µM | hit rate 3.1% among 140,000 | AID 2417;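 active means readout at or below -70, meaning at least 70% loss of cells showing the perinucleolar compartment, a nuclear body marking cancer cells; inconclusive means readout between -30 and a set limit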
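Compounds are pinned in duplicate onto adhered PC3M cells stably expressing GFP-tagged PTB and incubated 16 h at 37 C. Cells are then fixed, nuclei stained with Hoechst, and PNC-positive cells counted.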
Tau fibril ThT – blocks human tau fibril formation measured by thioflavin T. P10636. recombinant tau K18 P301L, heparin-induced fibrillization, ThT fluorescence. Potency, µM (series often up to 57.4 µM), actives largely listed as inhibitors. hit rate 2.1% among 270,000. AID 1460; further: nearly all actives have a fitted effect of over 55% in size
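In this qHTS, human K18 P301L tau is incubated with compound and heparin for 6 hr at 37 C, and Thioflavin T fluorescence then reports fibril load.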
KDM4E inh – blocks human JMJD2E demethylase activity; B2RXH2; JMJD2E catalytic domain, FDH-coupled NADH fluorescence (FDH is formaldehyde dehydrogenase); Potency, µM (top dose mostly 57.1 µM), usual class: inhibitors; hit rate 1.6% among 230,000; AID 2147; active means well fitted inhibition curve with a large enough effect, not every such curve was filed as active; inconclusive means small, poorly fitted or top-dose-only effect, or another doubt; inactive means no such curve, though single readings can be large or run the other way; further: nearly all actives have a fitted effect of over 50% in size
Tau fluor counter – counter-screen for tau fibril formation inhibitors | AID 1463 | Potency, µM (doses to about 57.7 µM) | tau K18 P301L (four-repeat tau fragment) Alexa594 fluorescence, heparin fibrillization | hit rate 0.93% among 280,000; further: nearly all actives have a fitted effect of over 55% in size
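Human K18 P301L tau (15 uM unlabeled plus 0.24 uM Alexa 594-labeled, final) in 100 mM sodium acetate pH 7 was mixed with compound and 20 uM heparin and incubated 6 hr at 37 C.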
Numbers stand for hits; i = inactive; ? = inconclusive; nt = not tested or not shown; [ ] = remark or other dose. Sampled rows, rich in hits. Any-hit rate of the full collection: about 5.1%. Unless noted, the call rests on the fitted dose curve; in most records, active means well fitted curve in the direction sought with a large enough effect; inconclusive means small, poorly fitted or top-dose-only effect, or another doubt; inactive means no such curve, though single readings can be large; an effect the other way counts as inactive or inconclusive.

SMILES	NPSR antagonist	Tau fibril FP	PNC inhibitor	Tau fibril ThT	KDM4E inh	Tau fluor counter
COc1ccc(Br)cc1C1CC(=O)N2CN(C)CSC2=C1C#N (stereo not given)	i	?	i	?	i	i
O=C(O)CCCNc1cc(N2CCC3(CC2)OCCO3)c2noc3c2c1C(=O)c1ccccc1-3	10µM	?	i	25µM	?	?
COc1cccc(NC(=O)Cn2c(=O)n(-c3ccccc3)c(=O)c3ccc(C(=O)NCc4ccc5c(c4)OCO5)cc32)c1	nt	32µM	nt	i	nt	i
Cc1cn(C2OC(COC(=O)c3ccccc3)C(O)C2O)c(=O)[nH]c1=O (stereo not given)	i	i	-89	i	i	i
O=C(NNC1=NCCC1)c1cccc(S(=O)(=O)N2CCCC2)c1	i	i	-107	i	i	i
O=C1NC2(CCCc3ccccc32)C(=O)N1Cc1nnc(-c2ccccc2Br)o1 (stereo not given)	i	i	-83	i	i	i
CCOC(=O)N1CCN(c2cc(NCCC(=O)O)c3c4c(onc24)-c2ccccc2C3=O)CC1	10µM	32µM	i	11µM	i	?
COc1ccc(OC)c(NC(=O)c2cc3n(n2)C(C(F)(F)F)CC(c2ccc4c(c2)OCO4)N3)c1 (stereo not given)	i	i	i	?	?	?
Cc1ccc(C(=O)Nc2ccc(NC(=O)c3cccs3)cc2)cc1C	nt	i	nt	?	nt	i
Cc1ccc(C(=O)COC(=O)c2cnccn2)cc1	i	i	-102	i	i	i
CN(C)c1ccc(-c2nc(N(C)Cc3ccco3)c3ccccc3n2)cc1	nt	i	nt	?	?	?
C=CS(=O)(=O)c1ccc(Oc2ccc(S(=O)(=O)C=C)cc2)cc1	i	?	-134	2µM	i	i
Cc1nc2nc(CNC(=O)c3cccc(F)c3)nn2c(C)c1CCC(=O)Nc1cccc(Cl)c1	nt	i	nt	i	nt	i
Cc1cc(Cl)ccc1NC(=O)CN1C(=O)COc2ccc(S(=O)(=O)Nc3ccccc3)cc21	nt	?	nt	i	nt	?
S=c1[nH]c2ccccc2s1	nt	i	nt	i	20µM	i
Cc1ccc(C(=O)c2coc3ccc(O)c(Cl)c23)cc1	i	i	i	i	i	i
Fc1ccc(-c2cc(C(F)(F)F)nc(NCc3cccs3)n2)cc1	i	?	-113	i	?	i
Cc1ccc(Nc2cc(C)nn2-c2nc(C)cc(=O)[nH]2)cc1	?	i	i	?	?	i
COc1ccc(-n2c(-c3ccc(C)cc3)cc3c2CC(C)(C)CC3=O)c(OC)c1	nt	i	nt	i	nt	i
Cc1ccc(NC(=O)Cc2c[nH]c3ccccc23)cc1S(=O)(=O)N1CCCCCC1	i	i	i	i	i	14.1µM[quencher]
COc1ccc(OC)c(C2c3c(oc4ccc(C)cc4c3=O)C(=O)N2CCCN(C)C)c1 (stereo not given)	nt	i	nt	i	nt	i
Cc1ccc(CNC(=O)c2cc(=O)c3cc(C)c(C)cc3o2)cc1	nt	i	nt	i	nt	i
O=C(NC1CCCCC1)C(c1cccnc1)N(C(=O)c1csnn1)C1CCCC1 (stereo not given)	i	i	-100	i	i	i
Cc1cc(C)c(C(=O)/C=C/c2ccco2)c(=O)[nH]1	i	?	nt	22.4µM	?	i
CCC(CO)NCCNC(CC)CO (stereo not given)	i	i	?	i	i	i
SMILES	NPSR antagonist	Tau fibril FP	PNC inhibitor	Tau fibril ThT	KDM4E inh	Tau fluor counter
CCOc1cc(N2CCOCC2)c(OCC)cc1NC(=O)Cc1ccc(OC)c(OC)c1	i	i	-124.1	i	i	i
CC1=NN(c2nc(-c3ccc(C)cc3)cs2)C(=O)C1N=Nc1ccc2ccccc2c1 (stereo not given)	i	i	i	1.4µM	i	i
COc1cccc(C(=O)Nc2c(C(=O)N3CCN(c4ccc(F)cc4)CC3)oc3ccccc23)c1	nt	i	nt	?	nt	?
COc1ccccc1C1=Nn2c(nc3sc(C(=O)Nc4ccccc4Cl)c(C)c3c2=O)SC1	nt	i	nt	?	nt	?
Nn1c(-c2ccco2)n[nH]c1=S	i	i	i	i	?	i
COC(=O)CSC1=NS(=O)(=O)c2ccccc21	i	i	?	i	i	i
